Assay results published in PubChem BioAssay (NCATS).
Results filed as inconclusive are left out. A call without a number means that no potency is given here. Activity calls are given as the source filed them. Calls come from the whole dose curve; as a rule, active = well fitted inhibition curve with a large enough effect; inconclusive = small, poorly fitted or top-dose-only effect; inactive = flat fitted curve, though single readings scatter.

Key:
Assay in all cases: qHTS profiling for inhibitors of Plasmodium falciparum proliferation (AID 504749); note: nearly all actives have a fitted effect of over 60% in size
Settings in all cases: P. falciparum in erythrocytes, SYBR Green DNA, 72 h; series mostly up to 28.7 µM
[1] = test system: P94_40
Summary of the method: (§1)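 Three-day growth assay of blood-stage parasites in erythrocytes (0.3% parasitemia, 2.5% hematocrit) at 37 C, 5% CO2, quantified by SYBR Green DNA staining after overnight detergent lysis.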

[2] = test system: PAD
Summary of the method: as §1

[3] = test system: PC15
Summary of the method: as §1

[4] = test system: PC49
Summary of the method: as §1

[5] = test system: SC27B
Summary of the method: as §1

[6] = test system: TAB109
Summary of the method: as §1

[7] = test system: TAB113
Summary of the method: as §1

[8] = test system: TAB165
Summary of the method: as §1

[9] = test system: W2
Summary of the method: as §1

[10] = test system: PC26
Summary of the method: as §1
Potency is the fitted concentration of half-maximal effect.

| Structure (SMILES) | Potency [1] | Potency [2] | Potency [3] | Potency [4] | Potency [5] | Potency [6] | Potency [7] | Potency [8] | Potency [9] | Potency [10] |
| --- | --- | --- | --- | --- | --- | --- | --- | --- | --- | --- |
| Cc1cc(C(=O)NCCc2ccc(S(=O)(=O)NC(=O)NN3CCCCCC3)cc2)no1 | inactive | inactive | inactive | inactive | inactive | inactive | inactive | inactive | inactive |  |
| COc1cc2c(cc1OC)[C@@H](Cc1cc(OC)c(OC)c(OC)c1)[N+](C)(CCCOC(=O)CC/C=C/CCC(=O)OCCC[N+]1(C)CCc3cc(OC)c(OC)cc3[C@H]1Cc1cc(OC)c(OC)c(OC)c1)CC2 (stereo partly specified) | inactive | inactive | inactive | inactive | inactive | inactive | inactive | inactive | inactive |  |
| COc1ccc(/C=N/NC(=O)c2ccncc2)c(C(=O)O)c1OC | inactive | inactive | inactive | inactive | inactive |  | inactive | inactive | inactive | inactive |
| O=C(O[C@H]1CN2CCC1CC2)N1CCc2ccccc2[C@@H]1c1ccccc1 | inactive | inactive |  | inactive | inactive | inactive | inactive |  | 1.69 µM (active) |  |
| Cc1cc2nc3c(=O)[nH]c(=O)nc-3n(C[C@H](O)[C@H](O)[C@H](O)COP(=O)(O)OP(=O)(O)OC[C@H]3O[C@@H](n4cnc5c(N)ncnc54)[C@H](O)[C@@H]3O)c2cc1C | inactive | inactive | inactive | inactive | inactive | inactive | inactive | inactive | inactive |  |
| CC1=CC(=C(c2ccc(N)cc2)c2ccc(N)cc2)C=CC1=N | 1.41 µM (active) | 2.51 µM (active) | 11.2 µM (active) |  | 3.16 µM (active) | 2.24 µM (active) | 1.41 µM (active) | 2 µM (active) | 0.536 µM (active) | 5.36 µM (active) |
| CCC(=O)c1ccc2c(c1)N(CCCN1CCN(CCO)CC1)c1ccccc1S2 | 10 µM (active) | 8.91 µM (active) | 7.08 µM (active) | 10 µM (active) |  |  |  | 10 µM (active) | 5.36 µM (active) | 7.57 µM (active) |
| NC(=S)N=Nc1ccc(NN=C(N)N)cc1 | 7.94 µM (active) | 11.2 µM (active) | 8.91 µM (active) |  | 11.2 µM (active) | 11.2 µM (active) |  | 7.94 µM (active) | 1.69 µM (active) |  |
| O=C(CCCN1CCN2CCCC2C1)c1ccc(F)cc1 (stereo unspecified) | inactive | inactive | inactive | inactive | inactive |  |  |  | 6.01 µM (active) | inactive |
| CC1CC(O)CC(C)(C)C1 (stereo unspecified) | inactive | inactive | inactive | inactive | inactive | inactive | inactive | inactive | inactive |  |
| CCN(CC)C(=O)c1cccnc1 | inactive | inactive | inactive | inactive | inactive | inactive | inactive | inactive | inactive |  |
| C[C@H]1O[C@@H](O[C@H]2[C@@H](O)C[C@H](O[C@H]3[C@@H](O)C[C@H](O[C@H]4CC[C@@]5(C)[C@H](CC[C@@H]6[C@@H]5C[C@@H](O)[C@]5(C)[C@@H](C7=CC(=O)OC7)CC[C@]65O)C4)O[C@@H]3C)O[C@@H]2C)C[C@H](O)[C@@H]1O | inactive | inactive |  | inactive | inactive | inactive | inactive | inactive |  |  |
| O=C1N=C2SCCN2C(=O)C1Cc1ccc(Cl)cc1 (stereo unspecified) | inactive | inactive | inactive | inactive | inactive | inactive | inactive | inactive | inactive |  |
| Cc1c(C)c2c(c(C)c1OC(=O)CCC(=O)O)CC[C@@](C)(CCC[C@H](C)CCC[C@H](C)CCCC(C)C)O2 | inactive | inactive |  | inactive | inactive | inactive | inactive | inactive |  | inactive |
| Cn1cc(NC(=O)c2cc(NC(=O)c3cc(NC=O)cn3C)cn2C)cc1C(=O)NCCC(=N)N | 4.47 µM (active) | 5.01 µM (active) | 7.08 µM (active) |  | 11.2 µM (active) | 5.01 µM (active) | 5.01 µM (active) | 5.01 µM (active) | 4.78 µM (active) | 13.5 µM (active) |
| CC(C)NCC(O)COc1ccccc1-n1cccc1 (stereo unspecified) | inactive | inactive |  | inactive | inactive |  | inactive | inactive |  | inactive |
| O=C1NCCN1c1ncc([N+](=O)[O-])s1 | inactive | inactive | inactive |  | inactive |  | inactive | inactive | inactive | inactive |
| COc1ccc2c(c1)OC(C)(C)C(c1ccccc1)C2c1ccc(OCCN2CCCC2)cc1 (stereo unspecified) | 6.31 µM (active) | 8.91 µM (active) | 11.2 µM (active) |  | 8.91 µM (active) | 3.16 µM (active) | 8.91 µM (active) | 3.16 µM (active) | 1.69 µM (active) | 4.78 µM (active) |
| O=C(CCCN1CCC(C(=O)c2ccc(F)cc2)CC1)c1ccc(F)cc1 | inactive | inactive |  |  | inactive |  | inactive |  | 3.79 µM (active) |  |
| CN(C)CCOc1ccc(/C(=C(/CCCl)c2ccccc2)c2ccccc2)cc1 | inactive | inactive |  | inactive | inactive | inactive | inactive | inactive | inactive | inactive |
| CCSc1ccc2c(c1)N(CCCN1CCN(C)CC1)c1ccccc1S2 | inactive | inactive | inactive | inactive |  | inactive |  | inactive |  | inactive |
| CSCCC(N)C(=O)O (stereo unspecified) | inactive | inactive | inactive | inactive | inactive | inactive | inactive | inactive | inactive |  |
| CC(=O)Oc1cccc(C(=O)O)c1OC(C)=O | inactive | inactive | inactive | inactive | inactive |  | inactive | inactive | inactive | inactive |
| OCC1(CO)COC(C(Cl)(Cl)Cl)OC1 | inactive | inactive | inactive | inactive | inactive |  | inactive | inactive | inactive | inactive |
| CC(C)=CCC/C(C)=C/CC/C(C)=C/CC/C=C(\C)CC/C=C(\C)CCC=C(C)C | inactive | inactive | inactive |  | inactive | inactive | inactive | inactive |  | inactive |
| CCOC(=O)[C@@H](N)CS | inactive | inactive | inactive |  | inactive | inactive | inactive | inactive | inactive | inactive |
| Cc1cccc(Nc2ncccc2C(=O)O)c1C | inactive | inactive | inactive | inactive | inactive |  |  | inactive | inactive | inactive |
| CC(=O)Nc1ccc(NC(=S)NC(=O)c2ccc(C(C)(C)C)cc2)cc1 | inactive | inactive |  | inactive | inactive |  | inactive |  | 7.57 µM (active) | inactive |
| CN1C(C(=O)Nc2ccccn2)C(=O)c2sc(Cl)cc2S1(=O)=O (stereo unspecified) | inactive | inactive | inactive | inactive | inactive | inactive | inactive | inactive | inactive |  |
| CC(=O)Nc1c(I)c(C(=O)O)c(I)c(N(C)C(C)=O)c1I | inactive | inactive | inactive | inactive |  | inactive | inactive | inactive | inactive | inactive |
